Test systems include SR leukemia; RPMI-8226 leukemia; OVCAR-8 ovarian; OVCAR-5 ovarian; OVCAR-4 ovarian; SK-OV-3 ovarian; IGROV1 ovarian; OVCAR-3 ovarian; HS 578T breast; NCI/ADR-RES ovarian; T-47D breast; BT-549 breast; MDA-MB-435 melanoma; SW-620 colon; MCF7 breast; HCT-116 colon; HCC-2998 colon; KM12 colon; MDA-MB-468 breast.
Experiment in all cases: NCI-60 one-dose screen, 48 h (100 = growth as untreated, 0 = no growth, -100 = all killed)
Holding throughout (settings): 10 µM unless noted

This is part of a sample that, as a whole, favours compounds with a hit. Of some 83,000 tested, about 20% had one in any assay.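 How to read the values: 0–100, growth inhibition (40 = 60% inhibited); 0, no net growth; -100 to 0, cell death (-40 = 40% of starting cells died; -100 = all dead).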 Unmarked numbers belong to inactive results. The source made the active and inactive calls. Rule for the calls: active = growth percent below 10; inactive = the rest.

Regarding `COc1cc2oc(-c3cccc(C(=O)Nc4ccc(Cl)cc4)c3)cc(=O)c2c(OCCNC(=O)[C@H](CO)NC(=O)OC(C)(C)C)c1OC`, the growth with SR leukemia is 2.89% (active); with RPMI-8226 leukemia, -39.9% (active); in the assay on OVCAR-8 ovarian it was 18.3%; in the assay on OVCAR-5 ovarian, 32%; in the assay on OVCAR-4 ovarian it was 36.4%; with SK-OV-3 ovarian, 93.3%. The growth in the assay on IGROV1 ovarian was 25.3%; with OVCAR-3 ovarian, 17.2%; with HS 578T breast, 26.5%; with NCI/ADR-RES ovarian it was 64.8%; with T-47D breast, 29%; in the assay with BT-549 breast, -52.3% (active). The growth is 3.55% (active) in the assay on MDA-MB-435 melanoma; 33.7% in the assay on SW-620 colon; 6.34% (active) with MCF7 breast; 7.19% (active) in the assay on HCT-116 colon; -7.27% (active) in the assay on HCC-2998 colon; 17.3% in the assay on KM12 colon. Also, in the assay with MDA-MB-468 breast, the growth was -4.81% (active).

With `C=CC[N+](C)(C)CCn1c2ccccc2c2nc3cc(C)c(C)cc3nc21`, the growth was 85% in the assay on SR leukemia; 95.1% in the assay with RPMI-8226 leukemia; 98.4% in the assay with OVCAR-8 ovarian; 111% in the assay on OVCAR-5 ovarian; 95% in the assay with OVCAR-4 ovarian; 96.7% with SK-OV-3 ovarian. For the same compound, the growth with IGROV1 ovarian is 42.6%; in the assay with OVCAR-3 ovarian, 96.4%; in the assay with HS 578T breast it was 56.2%; in the assay with NCI/ADR-RES ovarian, 108%; with T-47D breast, 99.9%; with BT-549 breast, 54.6%. In addition, the growth is 99.6% in the assay with MDA-MB-435 melanoma; 94.6% with SW-620 colon; 80% with MCF7 breast; 98.4% in the assay with HCT-116 colon; 96.2% in the assay with HCC-2998 colon; 99% in the assay with KM12 colon. The growth in the assay on MDA-MB-468 breast was -2.23% (active).

`CC(/C=C1\SC(=S)N(CCCC(=O)NC(CC(C)C)C(=O)O)C1=O)=C\c1ccccc1` (configuration not stated): the growth in the assay with SR leukemia was 101%; in the assay on RPMI-8226 leukemia, 77.6%; in the assay on OVCAR-8 ovarian, 87.5%; with OVCAR-5 ovarian, 111%; with OVCAR-4 ovarian, 99.8%; with SK-OV-3 ovarian, 106%. The growth in the assay with IGROV1 ovarian is 109%; with OVCAR-3 ovarian, 91.3%; in the assay with HS 578T breast, 97.5%; in the assay with NCI/ADR-RES ovarian it was 94.1%; with T-47D breast, 89.7%; with BT-549 breast, 78%. For the same compound, the growth with MDA-MB-435 melanoma is 94.8%; in the assay on SW-620 colon it was 112%; in the assay on MCF7 breast, 82.1%; in the assay on HCT-116 colon, 71%; in the assay with HCC-2998 colon, 108%; in the assay with KM12 colon it was 57.9%. For the same compound, in the assay with MDA-MB-468 breast, the growth is 86.7%.

As to `CCOC(=O)C1=C(N)N(c2ccccc2)C2=C(C(=O)CC(C)(C)C2)C1c1ccc(N2CCOCC2)cc1` (configuration not stated), the growth in the assay on SR leukemia is 83.8%; with RPMI-8226 leukemia, 96.2%; in the assay on OVCAR-8 ovarian, 97.1%; in the assay with OVCAR-5 ovarian, 101%; in the assay with OVCAR-4 ovarian it was 101%; with SK-OV-3 ovarian, 102%. Also, the growth with IGROV1 ovarian is 108%; with OVCAR-3 ovarian, 113%; in the assay on HS 578T breast, 95.1%; in the assay with NCI/ADR-RES ovarian it was 100%; in the assay with T-47D breast it was 93.7%; in the assay on BT-549 breast it was 103%. The growth in the assay on MDA-MB-435 melanoma is 104%; in the assay on SW-620 colon it was 101%; with MCF7 breast, 90.7%; with HCT-116 colon, 99.1%; in the assay with HCC-2998 colon, 108%; with KM12 colon, 105%. For the same compound, the growth in the assay on MDA-MB-468 breast was 89.6%.

For `COc1ccc2c(c1)C(=N/N=C(\C)c1ccc(OC)c(S(N)(=O)=O)c1)C(=O)N2`, the growth in the assay on SR leukemia is 83.2%; in the assay on RPMI-8226 leukemia it was 83%; in the assay on OVCAR-8 ovarian, 92.7%; in the assay on OVCAR-5 ovarian, 99.8%; with OVCAR-4 ovarian it was 96.6%; in the assay on SK-OV-3 ovarian, 97.6%. In addition, the growth in the assay on IGROV1 ovarian is 107%; in the assay on OVCAR-3 ovarian, 106%; in the assay on HS 578T breast it was 70.3%; with NCI/ADR-RES ovarian it was 100%; in the assay on T-47D breast it was 87%; in the assay on BT-549 breast, 59%. In addition, the growth in the assay on MDA-MB-435 melanoma was 96.1%; in the assay with SW-620 colon, 93.9%; with MCF7 breast, 90.3%; in the assay on HCT-116 colon, 88.6%; in the assay on HCC-2998 colon, 111%; in the assay with KM12 colon it was 97.5%. Moreover, the growth in the assay on MDA-MB-468 breast is 78.6%.

In the case of `CN(C)c1ccnc(CNCCSC2(c3ccc(C(F)(F)F)cc3)c3ccccc3C=Cc3ccccc32)c1`, the growth in the assay on SR leukemia is -53% (active); with RPMI-8226 leukemia, -48.9% (active); with OVCAR-8 ovarian, -77.2% (active); in the assay on OVCAR-5 ovarian it was 1.89% (active); with OVCAR-4 ovarian, 13%; with SK-OV-3 ovarian it was 8.64% (active). Moreover, the growth in the assay on IGROV1 ovarian was 9.31% (active); with OVCAR-3 ovarian, -40.5% (active); with HS 578T breast, -18% (active); in the assay with NCI/ADR-RES ovarian, -73.6% (active); in the assay with T-47D breast, -60.8% (active); with BT-549 breast, -6.19% (active). Further, the growth was -78.3% (active) in the assay with MDA-MB-435 melanoma; -82.8% (active) with SW-620 colon; -89.2% (active) in the assay on MCF7 breast; -37.8% (active) in the assay with HCT-116 colon; -93.9% (active) in the assay with HCC-2998 colon; -31.5% (active) with KM12 colon. For the same compound, the growth with MDA-MB-468 breast is -57.7% (active).

Take `CCCCCCCS(=O)(=O)N1CCCC(C(=O)Nc2nc3ccc(NC(=O)c4ccc(F)c(OC)c4F)cc3s2)C1` (configuration not stated): the growth in the assay on SR leukemia is 60.6%; in the assay on RPMI-8226 leukemia, 41.3%; in the assay on OVCAR-8 ovarian it was 6.24% (active); in the assay on OVCAR-5 ovarian, 65.1%; in the assay on OVCAR-4 ovarian it was 29.8%; in the assay on SK-OV-3 ovarian, 57.4%. Besides, the growth is 60.3% with IGROV1 ovarian; 40.2% with OVCAR-3 ovarian; 25.2% in the assay with HS 578T breast; 46.8% in the assay on NCI/ADR-RES ovarian; 41.9% in the assay on T-47D breast; 55.8% in the assay with BT-549 breast. The growth in the assay on MDA-MB-435 melanoma was 72.2%; with SW-620 colon it was 64.6%; with MCF7 breast, 27.6%; in the assay on HCT-116 colon, 25.1%; in the assay with HCC-2998 colon, 58.2%; with KM12 colon it was 63.8%. Further, the growth in the assay with MDA-MB-468 breast is -4.4% (active).

In the case of `Cc1ccc(C(=O)CSc2nc3ccc(C)cc3c(=O)n2-c2ccc(F)cc2)cc1`, the growth with SR leukemia is 99.7%; in the assay with RPMI-8226 leukemia, 98.5%; with OVCAR-8 ovarian it was 31.3%; in the assay on OVCAR-5 ovarian, 84.8%; in the assay with OVCAR-4 ovarian, 28.6%; in the assay on SK-OV-3 ovarian, 54.9%. Further, the growth in the assay on IGROV1 ovarian is 80.5%; in the assay on OVCAR-3 ovarian, 89.5%; with HS 578T breast it was -8.71% (active); with NCI/ADR-RES ovarian, 40.6%; in the assay with T-47D breast, 52.5%; in the assay with BT-549 breast it was 73.9%. Also, the growth in the assay on MDA-MB-435 melanoma is 89.6%; in the assay with SW-620 colon, 89%; with MCF7 breast it was 78.1%; in the assay on HCT-116 colon, 18.8%; with HCC-2998 colon it was 83.5%; in the assay with KM12 colon it was 93.7%. Moreover, in the assay on MDA-MB-468 breast, the growth was 67.2%.

These data come from PubChem BioAssay (NCI).
